Data from PubChem BioAssay AID588446 (NMMLSC, 2011).
Values without a mark were called inactive.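 How the source made its calls: active means dose fit with top-dose inhibition above 36% and EC50 error under a fifth of EC50, and EC50 under 30 µM; inactive means the rest.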

Each molecule was assayed against Integrin alpha-4 (Homo sapiens) (UniProt P13612) (assay: VLA-4 ligand competition with LDV-FITC, dose response, orthogonal assay, cell-based, plate-based, flow cytometry, set 2 (AID 588446)). Settings: cells, LDV-FITC binding displacement; series mostly up to 66.7 µM; inhibition: at the top concentration.
Integrin alpha-4 (Homo sapiens), sequence (P13612 whole entry, looked up): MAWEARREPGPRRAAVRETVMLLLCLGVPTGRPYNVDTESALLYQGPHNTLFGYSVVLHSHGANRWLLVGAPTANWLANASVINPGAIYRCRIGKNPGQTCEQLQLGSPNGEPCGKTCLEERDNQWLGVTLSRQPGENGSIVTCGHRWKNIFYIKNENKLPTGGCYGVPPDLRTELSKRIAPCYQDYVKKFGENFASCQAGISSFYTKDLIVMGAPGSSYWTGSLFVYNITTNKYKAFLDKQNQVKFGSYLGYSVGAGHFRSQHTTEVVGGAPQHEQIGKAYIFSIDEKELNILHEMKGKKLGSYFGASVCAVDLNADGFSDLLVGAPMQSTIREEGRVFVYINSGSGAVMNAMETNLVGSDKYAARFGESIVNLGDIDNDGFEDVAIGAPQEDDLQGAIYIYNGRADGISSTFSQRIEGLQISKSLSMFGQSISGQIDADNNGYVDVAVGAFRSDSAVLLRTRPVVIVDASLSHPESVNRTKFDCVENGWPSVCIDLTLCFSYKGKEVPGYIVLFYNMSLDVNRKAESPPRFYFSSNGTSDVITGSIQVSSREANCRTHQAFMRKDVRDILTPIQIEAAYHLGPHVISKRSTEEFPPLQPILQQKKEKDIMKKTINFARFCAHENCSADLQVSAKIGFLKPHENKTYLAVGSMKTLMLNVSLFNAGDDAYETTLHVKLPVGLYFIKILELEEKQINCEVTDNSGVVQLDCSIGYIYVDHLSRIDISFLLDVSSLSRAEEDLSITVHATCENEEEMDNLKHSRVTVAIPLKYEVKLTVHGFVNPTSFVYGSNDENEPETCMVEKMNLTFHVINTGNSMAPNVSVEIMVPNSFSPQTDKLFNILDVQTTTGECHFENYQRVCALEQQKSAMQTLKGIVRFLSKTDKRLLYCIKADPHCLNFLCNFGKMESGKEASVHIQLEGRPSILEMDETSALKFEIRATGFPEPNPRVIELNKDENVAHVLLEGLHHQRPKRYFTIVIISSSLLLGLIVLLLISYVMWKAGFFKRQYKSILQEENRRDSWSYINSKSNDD

Row | SMILES | inhibition
1 | Cc1cc(C(=O)N2CCCC2c2nc3ccccc3s2)on1 (centres undefined) | 21.9
2 | COCCn1c(C2CC(=O)N(c3ccccc3C)C2)nc2ccccc21 (centres undefined) | -15
3 | O=C(c1ccc(OCCN2CCCCC2)cc1)c1c(-c2ccc(O)cc2)sc2cc(O)ccc12 | -53.4
4 | CC(=O)N(C)Cc1nc2ccccc2n1CCOc1ccc(C)cc1 | 4.65
5 | COc1ccc(C2CCCN2C(=O)c2sccc2C)cc1OC (centres undefined) | 30.2
6 | Cc1oc(-c2cccs2)nc1CN1C(=O)C2CC=CCC2C1=O (centres undefined) | -24.5
7 | CN1CC(c2nc3ccccc3n2CCOc2ccccc2)CC1=O (centres undefined) | 33.1
8 | Cc1nc(C)c(C(=O)N2CCCC2c2nc3ccccc3s2)s1 (centres undefined) | 14.2
9 | COCC(=O)N1CCC2(CCCN(CCc3ccccc3)C2=O)C1 (centres undefined) | 88.4
